Source: PubChem BioAssay AID449768 (Vanderbilt High Throughput Screening Facility, 2010)
In all, about 110,000 compounds went through this assay and about 1,400 (1.3%) were called active. What follows is part of a selection rich in actives, with near analogues and random picks from the rest. Unmarked numbers belong to inactive results.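 Rule for the calls: active = Z score or B-score, a plate-position-corrected score, falls beyond the plate's 99.7% confidence bounds, in either direction; inactive = both scores lie inside the 99.7% bounds.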

molecular target: Sodium-dependent dopamine transporter (Homo sapiens) (UniProt Q01959); assay: modulators of human DAT uptake with cocaine – cell-based, LLC-PK1 hDAT, [14C]-dopamine uptake, MLSMR, cocaine antagonist project, primary screen (AID 449768); conditions: LLC-PK1 hDAT cells, [14C]-dopamine uptake with cocaine IC80; at 10 µM; actives deviate in either direction;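 note: scored against the spread of the other compound wells on the same plate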
Sequence (Q01959 whole entry, looked up): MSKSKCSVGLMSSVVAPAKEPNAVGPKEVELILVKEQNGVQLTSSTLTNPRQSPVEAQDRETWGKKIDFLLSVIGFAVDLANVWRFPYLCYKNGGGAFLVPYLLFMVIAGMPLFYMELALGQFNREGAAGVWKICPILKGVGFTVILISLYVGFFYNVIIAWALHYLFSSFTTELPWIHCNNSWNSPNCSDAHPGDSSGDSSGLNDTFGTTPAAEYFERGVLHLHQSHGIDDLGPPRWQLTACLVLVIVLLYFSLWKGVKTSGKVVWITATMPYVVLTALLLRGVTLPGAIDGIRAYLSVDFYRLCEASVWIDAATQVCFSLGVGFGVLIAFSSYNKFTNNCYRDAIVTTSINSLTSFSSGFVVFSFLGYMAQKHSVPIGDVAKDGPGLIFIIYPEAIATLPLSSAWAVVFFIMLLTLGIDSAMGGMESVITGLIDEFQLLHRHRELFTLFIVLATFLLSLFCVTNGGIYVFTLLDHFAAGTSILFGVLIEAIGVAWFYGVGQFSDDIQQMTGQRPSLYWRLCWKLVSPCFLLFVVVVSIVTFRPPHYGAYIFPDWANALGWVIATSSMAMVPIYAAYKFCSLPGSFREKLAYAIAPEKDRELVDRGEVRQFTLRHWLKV

Q: For `CC(C)c1ccc(OCC(=O)N2CCN(C)CC2)c(Br)c1`, which B-score is on record?
A: The B-score was -0.237.

Q: Which B-score does the source give for `O=C(COc1ccc2ccccc2c1)N1CCN(Cc2ccncc2)CC1` here?
A: Its B-score is -1.8 (active).

Q: How did the B-score turn out when `COC(=O)C1=C(c2cc3ccccc3o2)C[C@@H]2CC[C@H]1N2C(=O)NC1CCCCC1` was run?
A: Its B-score is -0.718.

Q: With `COc1ccccc1CN1CCN(C(=O)Cc2ccccc2)CC1` as the compound, how does the B-score read?
A: The B-score was 0.503.

Q: `COC(=O)C1=C(c2ccccc2)C[C@@H]2CC[C@H]1N2C(=O)N1CCCCC1` was tested. Which B-score did it give?
A: The B-score was -0.0906.
